Results reported in PubChem BioAssay AID640 (Columbia University Molecular Screening Center, 2007).
Hit rate of the full screen: of about 96,000 compounds, about 200 (0.21%) were called active. The entries come from a sample that favours actives as a whole. A number with no mark means an inactive call.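 The calls were made as follows: active = inhibition at 2 µM at or above a set limit, the screen mean plus 3 SD (cut at about 24% in these data); inactive = the rest.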

target: Tyrosine-protein phosphatase non-receptor type 22 (Homo sapiens) (UniProt Q9Y2R2); assay: blockers of human LYP enzyme activity – biochemical, DiFMUP fluorescence, 2 µM, primary screen (AID 640); conditions: recombinant LYP catalytic domain, at 2 µM, stronger effect = higher value;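 also: 0% = DMSO with enzyme and 100% = enzyme fully blocked by orthovanadate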
Sequence (Q9Y2R2 whole entry, looked up, the tested form may be a part): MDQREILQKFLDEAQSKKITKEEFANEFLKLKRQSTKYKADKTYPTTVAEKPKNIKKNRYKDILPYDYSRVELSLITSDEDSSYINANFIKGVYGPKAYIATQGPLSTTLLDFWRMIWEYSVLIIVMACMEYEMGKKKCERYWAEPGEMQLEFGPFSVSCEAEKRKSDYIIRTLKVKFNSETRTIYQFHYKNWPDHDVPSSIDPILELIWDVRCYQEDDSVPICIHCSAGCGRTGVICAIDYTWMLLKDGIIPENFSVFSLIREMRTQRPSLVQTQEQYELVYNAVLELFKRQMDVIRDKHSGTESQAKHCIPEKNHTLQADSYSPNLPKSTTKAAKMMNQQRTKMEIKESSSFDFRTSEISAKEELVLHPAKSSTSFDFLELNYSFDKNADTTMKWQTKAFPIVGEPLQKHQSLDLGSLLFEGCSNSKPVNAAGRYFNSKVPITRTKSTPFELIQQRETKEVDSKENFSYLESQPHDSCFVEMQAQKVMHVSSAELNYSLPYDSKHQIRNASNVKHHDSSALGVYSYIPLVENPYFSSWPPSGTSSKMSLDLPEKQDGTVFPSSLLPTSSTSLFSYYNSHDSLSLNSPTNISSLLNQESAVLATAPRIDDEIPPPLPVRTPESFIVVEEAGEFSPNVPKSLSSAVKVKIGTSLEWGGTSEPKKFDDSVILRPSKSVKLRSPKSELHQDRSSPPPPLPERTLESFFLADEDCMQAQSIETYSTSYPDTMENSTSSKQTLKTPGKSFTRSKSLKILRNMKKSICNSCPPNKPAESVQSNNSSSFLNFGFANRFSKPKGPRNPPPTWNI

Compound | inhibition
COc1cc(OC)cc(-c2cc3nc(C4CCN(C(=O)OC(C)(C)C)CC4)cc(=O)n3[nH]2)c1 | -4.9%
CS(=O)(=O)N(CC(=O)Nc1ccc(Cl)c(Cl)c1)C1CCCCC1 | -10%
Cc1nnc(NC(=O)Nc2ccc(Cl)c(Cl)c2)s1 | 24.4% (active)
O=C1N=C(N2CCOCC2)S/C1=C\C=C/c1ccccc1 | 0.2%
COc1cc(S(=O)(=O)N(Cc2cccs2)C2CC2)ccc1-n1cnnn1 | -4.5%
O=c1onc(-c2cccs2)n1Cc1ccccc1 | 6.3%
COC(=O)C1=C(Nc2ccc(C)cc2)C=C(C)C(C(=O)OC)C1c1ccc(F)cc1 (stereo unspecified) | -3.3%
Cc1ccc(-c2nc3ccccc3[nH]2)cc1N | 0.9%
COc1ccc(CNCCCO)cc1OC | 2.8%
CON(C)S(=O)(=O)c1ccc2c(c1)NC(=O)C1CCCN21 (stereo unspecified) | 6.3%
O=C1Nc2cc(Cl)c(Cl)cc2N(O)N1c1cc(Cl)cc(Cl)c1 | -15.4%
c1ccc(CSc2ncnc3c2sc2nc(N4CCOCC4)c4c(c23)CCCC4)cc1 | 10.1%
CCN1C(=O)/C(=C2/Sc3ccc(OC)cc3N2C)SC1=Nc1ccc(C)cc1 | -28%
O=C(Oc1ccccc1)Oc1ccc2c(c1)oc(=O)c1ccccc12 | -1.7%
CNC(=O)c1nnc(Cc2ccc(Cl)cc2)o1 | -2.1%
O=C(Nc1ccccc1)O/N=C1\CCCCC1c1ccc([N+](=O)[O-])cc1[N+](=O)[O-] (stereo unspecified) | -11%
Cc1cc(-n2nc(C)cc2C)n2nc(C)c(-c3ccccc3)c2n1 | -2.6%
CC(=O)NC1(c2cccc(F)c2)CCN(CC(=O)NC(C)C)CC1 | -6.7%
COc1ccc(/C(O)=C2/C(=O)C(=O)N(CC3CCCO3)C2c2ccc(OC)c(OC)c2)cc1 (stereo unspecified) | -1.4%
O=C(Nc1ccccc1[N+](=O)[O-])C1C(c2ccccc2)=C1c1ccccc1 | -0.6%
Cc1ccc2oc(=O)c3cnn(CC(=O)N(Cc4ccco4)C4CCCCC4)c3c2c1 | 3.6%

Compound | inhibition
Cc1ccccc1C(=O)N1CCC(C(=O)Nc2ccc(S(=O)(=O)N(C)C(C)C)cc2)CC1 | 3.5%
O=C(CSc1nnc(-c2cccs2)n1Cc1ccccc1)N1CCc2ccccc2C1 | -1.7%
O=C(c1ccc(F)cc1)c1c[nH]c(C(=O)NCc2cccnc2)c1 | -21.4%
O=C(ON=C1CCN(S(=O)(=O)c2ccccc2)CC1)c1ccc(Cl)cc1 | -19.3%
O=C(c1ccc2c(c1)OCO2)N1CCN(C(=O)c2ccco2)CC1 | -5%
COC(=O)c1ccc(C2C(Oc3ccccc3C)C(=O)N2CCc2ccc(OC)c(OC)c2)cc1 (stereo unspecified) | -11.5%
O=C(Cn1c(-c2ccc(Cl)cc2)noc1=O)N1CCN(c2ccccc2F)CC1 | 27.2% (active)
Cc1ccc(-c2cc(C(=O)NCC3CCCO3)c3ccccc3n2)o1 (stereo unspecified) | 2.7%
Cc1nc(NC(=O)CN(C)S(=O)(=O)c2ccc(Cl)cc2)sc1C | 6.8%
COCCN(C(=O)c1ccco1)c1nnc(-c2ccc(OC)cc2)s1 | 10.8%
COC(=O)c1nc2ccccc2s1 | -12%
CC(C)(C)NC(=O)CSC(=Nc1ccccc1F)NC#N | 11.7%
O=C(Nc1ccc2sc3ccccc3c(=O)c2c1)c1ccccc1Cl | 1.6%
CCCCCCc1cc2cc(-c3nnc(-c4ccccc4)o3)c(=O)oc2cc1O | 16%
CCCn1c(C(Cc2ccccc2)NC(=O)COC)nc2ccccc21 (stereo unspecified) | -7.4%
O=C(N/N=C/c1ccsc1)c1cc(O)cc(O)c1 | 4.4%
CC(C)OC(=O)CN1C(=O)C(=O)c2ccccc21 | -2.8%
CCOC(=O)c1[nH]c(C)c(C(=O)OCC(=O)N2c3ccccc3CC2C)c1C (stereo unspecified) | 2.3%
Cc1oc(-c2ccccc2Cl)[n+]([O-])c1C | -4.8%
Cc1cc([N+](=O)[O-])c(NC2CCCCC2)c([N+](=O)[O-])c1 | 6.5%
COc1ccc(Cc2nnc(SCC(=O)c3cccc([N+](=O)[O-])c3)n2C)cc1 | 15.2%

Compound | inhibition
COn1c(=O)c(=O)n(OC)c2ccccc21 | 3.4%
COC(=O)c1c(CCl)noc1C(=O)NC(C)C | -0.4%
COc1ccc(-n2cnc3cc(NCc4ccco4)ccc32)cc1 | 6.5%
Cc1cccc(NC(=O)N(Cc2cc3cc(C)cc(C)c3[nH]c2=O)CC2COCCO2)c1 (stereo unspecified) | 2.6%
CCOCCCNC(=O)C(NC(=O)c1ccc(=O)[nH]c1)c1ccc(C)cc1 (stereo unspecified) | 3%
COc1ccc(C(C#N)Nc2ccccc2C)cc1 (stereo unspecified) | 7.5%
CC(C)(C)NC(=O)CN(Cc1cccs1)C(=O)CNS(=O)(=O)c1ccccc1 | -1.7%
CCc1ccc2c(c1)C1(NN=C(c3ccccc3)S1)C(=O)N2 (stereo unspecified) | 15.3%
COc1ccc(CN2CCn3ncc(C(=O)Nc4ccc(Cl)cc4Cl)c3C2=O)cc1 | -3.3%
N#Cc1ccccc1CN1C(=O)S/C(=C/c2cccn2-c2cccc(C(=O)O)c2)C1=O | 32.6% (active)
O=C(Nc1cccc(NC(=O)c2ccco2)c1)c1cnccn1 | -8.1%
COc1cccc(-c2nnc(NC(=O)c3ccc(S(=O)(=O)N(CC(C)C)CC(C)C)cc3)o2)c1 | 24.4% (active)
Clc1ccccc1SCc1nc2ccccc2[nH]1 | 2.7%
Cc1nn(C(C)CC(=O)O)c(C)c1C (stereo unspecified) | 7.9%
CCOC(=O)c1nc(Nc2ccc(C(=O)OC)cc2)c2ccccc2n1 | 1.7%
Cc1cc2cc3c(N)[nH]nc3nc2cc1C | -13.7%
CCSc1nnc(NC(=O)Cc2ccccc2OC)s1 | 15.4%
CC1CCc2c(nc3ncnn3c2Nc2ccc(OC(F)(F)F)cc2)C1 (stereo unspecified) | 16.7%
O=C(c1cccc(F)c1)N1CCN(c2ccc([N+](=O)[O-])c(N3CCCCC3)c2)CC1 | 8.1%
CC(=O)Oc1ccc(C(C)=O)c2c1OCCO2 | -11.9%
COc1ccc([N+](=O)[O-])cc1C1NN=C(c2cccc3ccccc23)S1 (stereo unspecified) | 10.1%

Compound | inhibition
COc1ccc2nc(SCC(=O)Nc3c(C)cc(C)cc3C)[nH]c2c1 | -3.6%
O=C(CCl)NNc1cccc(Cl)n1 | 2.9%
CCOC(=O)c1cnc(SCC(=O)Nc2cccc(OC)c2)nc1N | -12.3%
Cc1cc(=O)oc2cc(OCC3CC(c4ccccc4Cl)=NO3)ccc12 (stereo unspecified) | 0.4%
CCOC(=O)C1CN(S(=O)(=O)c2ccc(F)cc2)C1 | 8.4%
Nc1c(-c2cccc(Cl)c2)cnn1-c1cccc([N+](=O)[O-])c1 | -9.9%
COC(=O)CNS(=O)(=O)c1ccc(OC)cc1 | -2.1%
COc1ccc(-n2c(C)csc2=S)cc1 | -3.8%
COC(=O)CNC(c1ccccc1Cl)c1cc(Br)ccc1NC(=O)CCN1CCOCC1 (stereo unspecified) | 7.7%
CCCCc1nnc(NC(=O)CS(=O)(=O)Cc2ccccc2)s1 | 3.6%
Cn1nc(C(F)(F)F)c2cc(NC(=O)OCC(C)(C)C)sc21 | -3.4%
CCOC(=O)c1nc(C)n(-c2ccc(Cl)cc2Cl)n1 | -1.3%
COc1ccc(NC(=O)CSc2nc(N)c(-c3ccccc3)c(=O)[nH]2)cc1 | -3.5%
Cc1ccc2c(Cl)c(C(=O)NCCCn3ccnc3)sc2c1 | -1.4%
Cc1ccc(S(=O)(=O)N(CC(=O)N2CCc3ccccc3C2)c2cccc(Cl)c2)cc1 | 4.6%
O=C(CC(O)(C(F)(F)F)C(F)(F)F)Nc1ccc(Cl)c(Cl)c1 | -2.3%
CCCn1nnc(NC(=O)COc2ccc(CC)cc2)n1 | 14.5%
CCOC(=O)C(Sc1ncc(C#N)c(N)n1)C(C)C (stereo unspecified) | 4.5%
